Only some compounds are listed: those with a hit (about 18% of all), similar ones and a draw of the others.
Six1-Eya2 inh – Six1/Eya2 interaction inhibition | AlphaScreen GST-Six1/His-Eya2 binding, biochemical; stronger effect = lower value | 0.56% of 360,000 active | AID 651725 | Q15475+O00167 | activity change, % (no concentration beside the values); in the data active = activity change below about -65%; inconclusive = mostly about -30% to -63%
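Homogeneous AlphaScreen proximity assay pairing GST-Six1 with His-tagged Eya2 (added as 5X mix: 250 nM and 500 nM) in 50 mM Tris pH 8.0, 300 mM NaCl, 1 mM TCEP. Glutathione donor and nickel acceptor beads; 1 h, 37 °C, dark.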
IL-1B inflam inh – inflammasome signaling inhibition, IL-1 beta readout; THP-1 LPS/ATP IL-1B secretion, AlphaLISA, 16 h; stronger effect = lower value; activity change, % at 57.5 µM; 4.7% of 360,000 active; AID 743279; in the data active = activity change below about -50%; inconclusive = mostly about -30% to -49%
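THP-1 cells pretreated 1 hr with compounds (up to 57.5 uM final), then stimulated with LPS (250 ng/mL final) plus ATP (1.25 mM final); secreted IL-1B measured by AlphaLISA after 16 hr, decreased signal indicating inhibition.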
TDP1 cell CPT – growth inhibition of DT40 Tdp1-/-;hTDP1 cells with camptothecin (screen for TDP1 inhibitors); chicken DT40 Tdp1-/-;hTDP1 cells + 20 nM CPT, ATP luminescence, 48 h; 12% of 420,000 active; AID 686979; Potency, µM (top dose mostly 46.2 µM), inactives show at the highest dose activity change, negative = growth inhibition, hits mostly inhibitors; note: potency is the fitted concentration of half-maximal effect; nearly all actives have a fitted effect of over 55% in size
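Chicken DT40 Tdp1-/- cells complemented with human TDP1, 400 cells/well, exposed to compounds plus 20 nM camptothecin for at least 48 h at 37 C; viability read as ATP content by CellTiter-Glo luminescence.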
TDP1 inh – blocks human tyrosyl-DNA phosphodiesterase 1 | Q9NUW8 | recombinant TDP1, AlphaScreen DNA substrate cleavage | Potency, µM (doses to about 130 µM), without a hit: at the highest dose activity change, negative = inhibition, hits mostly inhibitors | 0.28% of 350,000 active | AID 485290; note: potency is the fitted concentration of half-maximal effect; nearly all actives have a fitted effect of over 40% in size
Target sequence (Q9NUW8 whole entry, looked up): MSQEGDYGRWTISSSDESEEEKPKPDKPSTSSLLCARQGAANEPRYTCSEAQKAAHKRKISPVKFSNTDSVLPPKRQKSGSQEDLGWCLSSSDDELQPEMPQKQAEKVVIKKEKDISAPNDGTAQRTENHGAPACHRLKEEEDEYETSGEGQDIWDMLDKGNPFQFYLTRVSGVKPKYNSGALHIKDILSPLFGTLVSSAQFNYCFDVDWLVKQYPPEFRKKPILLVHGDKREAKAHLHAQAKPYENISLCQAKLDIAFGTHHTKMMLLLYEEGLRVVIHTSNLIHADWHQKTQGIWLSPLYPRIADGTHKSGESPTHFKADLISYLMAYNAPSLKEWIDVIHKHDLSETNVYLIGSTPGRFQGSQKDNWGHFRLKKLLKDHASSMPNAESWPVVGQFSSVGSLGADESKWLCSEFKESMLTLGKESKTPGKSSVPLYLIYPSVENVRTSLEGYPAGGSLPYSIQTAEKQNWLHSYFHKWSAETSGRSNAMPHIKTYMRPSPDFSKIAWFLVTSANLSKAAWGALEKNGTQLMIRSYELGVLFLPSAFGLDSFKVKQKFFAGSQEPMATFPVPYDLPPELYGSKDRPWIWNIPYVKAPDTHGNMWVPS
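Enzyme-compound mixtures sat 15 min at room temperature, followed by a 5 min reaction with 15 nM final substrate and 10 min with AlphaScreen beads. Recombinant human Tdp1 was used at 1 nM final.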
CtBP-E1A blk – CtBP/E1A binding inhibition; AlphaScreen GST-E1A/His-CtBP binding, 1536-well; stronger effect = lower value; activity change, % (concentration not given with the values); 0.49% of 340,000 active; AID 651724; in the data active = activity change below about -65%; inconclusive = mostly about -30% to -63%
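Homogeneous bead-based format: GST-tagged E1A captured on glutathione donor beads, His-tagged CtBP on nickel acceptor beads; compounds precede bead addition by 2 h at 37 °C.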
DT40 TDP1 no CPT – qHTS for Inhibitors of human tyrosyl-DNA phosphodiesterase 1 (TDP1): qHTS in cells in absence of CPT; DT40 Tdp1-/- hTDP1 cells, no CPT, ATP luminescence, 48 h; Potency, µM (series often up to 46.2 µM), inactives show at the highest dose activity change, negative = growth inhibition, most hits filed as inhibitors; 15% of 420,000 active; AID 686978, 2013; note: potency is the fitted concentration of half-maximal effect; nearly all actives have a fitted effect of over 55% in size
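Stably hTDP1-transfected Tdp1-null chicken DT40 cells were treated with library compounds minus camptothecin and grown for at least 48 hr at 37 °C, after which cellular ATP was quantified by luminescence.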
Active calls of the source: *; [ ] = another dose, or the depositor's remark. Unless noted, calls come from the whole dose curve; as a rule, active = well fitted curve in the direction sought with a large enough effect; inconclusive = small, poorly fitted or top-dose-only effect, or another doubt; inactive = no such curve, though single readings can be large; an effect the other way counts as inactive or inconclusive. % is set by controls: 0 for no effect and ±100 for the full control effect.

Screening Cc1cc(C)c(S(=O)(=O)NCC(c2ccco2)S(=O)(=O)c2ccccc2)c(C)c1 (stereo not drawn) returned TDP1 cell CPT inconclusive, TDP1 inh 0.0% and DT40 TDP1 no CPT inconclusive.
CN1C(=O)Cc2cc(S(=O)(=O)CCC(=O)N3CCN(c4ccc(Cl)cc4)CC3)ccc21 was read as TDP1 cell CPT 20.6µM*, TDP1 inh 2.6% and DT40 TDP1 no CPT 14.6µM*.
COc1ccc(/C=N\NC(=O)COc2ccccc2Cl)cc1Cn1nc(C)cc1C was read as Six1-Eya2 inh 2.9, IL-1B inflam inh -2.3, TDP1 cell CPT inconclusive, TDP1 inh 4.9%, CtBP-E1A blk 8.3 and DT40 TDP1 no CPT 23.1µM*.
`COc1cc(Nc2nc3c(N)cc(C(F)(F)F)cc3nc2-c2ccccc2)cc(OC)c1OC` gave Six1-Eya2 inh -1.9, IL-1B inflam inh 6.8, TDP1 cell CPT inconclusive, CtBP-E1A blk 3.8 and DT40 TDP1 no CPT 13µM*.
Cc1ccc(-n2nnnc2C(Cl)c2nnnn2-c2ccc(C)cc2)cc1 was read as Six1-Eya2 inh -2.0, IL-1B inflam inh -59.1*, TDP1 cell CPT 14.6µM*, TDP1 inh 0.6% and DT40 TDP1 no CPT 8.2µM*.
`Cc1ccc(/C=C2\SC(=S)N(CCCC(=O)Nc3ccccn3)C2=O)cc1` gave Six1-Eya2 inh -4.7, IL-1B inflam inh 21.5, TDP1 cell CPT inconclusive, TDP1 inh 8.0%, CtBP-E1A blk -6.0 and DT40 TDP1 no CPT inconclusive.
Screening Clc1ccc(Oc2nc(N3CCOCC3)nc(N3CCOCC3)n2)c(C2CCCCC2)c1 returned Six1-Eya2 inh -1.2, IL-1B inflam inh 5.1, TDP1 cell CPT inconclusive, CtBP-E1A blk -4.1 and DT40 TDP1 no CPT inconclusive.
For CS(=O)c1nc(-c2ccc(Br)cc2)cc(-c2ccccc2)c1C#N (stereo not drawn) the results were Six1-Eya2 inh -11.3, IL-1B inflam inh -69.5*, TDP1 cell CPT 1.84µM*, TDP1 inh 4.5%, CtBP-E1A blk -2.7 and DT40 TDP1 no CPT 2.59µM*.
For S=c1[nH]nc(-c2ccncc2)n1/N=C/c1cn(-c2ccccc2)nc1-c1ccccc1 the results were Six1-Eya2 inh -0.5, IL-1B inflam inh 74.8, TDP1 cell CPT inconclusive, TDP1 inh 3.7% and DT40 TDP1 no CPT inconclusive.
`CCOc1cc(CNC(CC)CO)ccc1OCC(=O)Nc1cccc(C(F)(F)F)c1` (stereo not drawn) gave Six1-Eya2 inh -0.6, IL-1B inflam inh -20.1, TDP1 cell CPT inconclusive, TDP1 inh 3.7%, CtBP-E1A blk 8.6 and DT40 TDP1 no CPT 25.9µM*.
`CC(C)=NNC(=O)CN1C(=O)NC2NC(=O)NC21` (stereo not drawn) gave Six1-Eya2 inh 1.4, IL-1B inflam inh 4.3, TDP1 cell CPT 4.0%, TDP1 inh 3.2%, CtBP-E1A blk 4.3 and DT40 TDP1 no CPT -12.8%.
`CC(=O)c1ccc(N2CCN(C(C)C(=O)NC3CCCc4ccccc43)CC2)cc1` (stereo not drawn) gave Six1-Eya2 inh 6.3, IL-1B inflam inh -0.4, TDP1 cell CPT inconclusive, TDP1 inh 4.6%, CtBP-E1A blk -1.8 and DT40 TDP1 no CPT inconclusive.
`COc1cccc(C(=O)Nc2c3c(nc4c2CCC4)CCCC3)c1` gave Six1-Eya2 inh -1.6, IL-1B inflam inh 15.7, TDP1 cell CPT -13.1%, TDP1 inh 1.9%, CtBP-E1A blk 2.0 and DT40 TDP1 no CPT -25.0%.
Screening Cc1nc2cc(N3CCCCC3)c(NC(=O)c3cccnc3)cc2c(=O)n1Cc1ccccc1 returned Six1-Eya2 inh 2.9, IL-1B inflam inh 12.4, TDP1 cell CPT inconclusive, TDP1 inh 0.0%, CtBP-E1A blk -5.2 and DT40 TDP1 no CPT inconclusive.
Cc1cc(C(=O)COC(=O)c2ccc(O)cc2)c(C)n1CCc1ccc(F)cc1 was read as Six1-Eya2 inh inconclusive, IL-1B inflam inh 12.6, TDP1 cell CPT -0.4%, TDP1 inh -5.8%, CtBP-E1A blk 6.4 and DT40 TDP1 no CPT -26.0%.
For O=C(COC(=O)/C=C/c1ccc([N+](=O)[O-])cc1)NC1CCCCC1 the results were Six1-Eya2 inh 4.8, IL-1B inflam inh 11.8, TDP1 cell CPT -12.7%, TDP1 inh 0.3% and DT40 TDP1 no CPT -26.2%.
Screening COc1ccc(NC(=O)C2CCN(c3nc(C)nc4c3CCC4)CC2)cc1 returned Six1-Eya2 inh 7.8, IL-1B inflam inh inconclusive, TDP1 cell CPT 11.6µM*, TDP1 inh 2.9%, CtBP-E1A blk 0.0 and DT40 TDP1 no CPT 16.4µM*.
`COC(=O)C[C@@H]1C[C@H]2c3cc(NS(=O)(=O)c4ccccc4)ccc3O[C@H]2[C@@H](CO)O1` gave Six1-Eya2 inh 2.2, IL-1B inflam inh -4.5, TDP1 cell CPT 0.3%, CtBP-E1A blk -14.0 and DT40 TDP1 no CPT -5.9%.
Screening CCc1ccc(OCC(=O)N2CCN(c3ccccc3F)CC2)cc1 returned Six1-Eya2 inh 3.3, IL-1B inflam inh -6.4, TDP1 cell CPT -22.2%, TDP1 inh 1.2%, CtBP-E1A blk -4.0 and DT40 TDP1 no CPT -3.2%.
`O=C1C=C(c2ccccc2)OC(c2ccccc2)O1` (stereo not drawn) gave Six1-Eya2 inh 2.3, IL-1B inflam inh -2.2, TDP1 cell CPT 11.8%, TDP1 inh 0.0%, CtBP-E1A blk 12.8 and DT40 TDP1 no CPT -6.7%.
COc1ccc2[nH]c(C)c(CCNC(=S)Nc3cccc(C)c3C)c2c1 was read as Six1-Eya2 inh inconclusive, IL-1B inflam inh 7.9, TDP1 cell CPT inconclusive, TDP1 inh 2.7%, CtBP-E1A blk -3.2 and DT40 TDP1 no CPT 20.6µM*.
For O=C(CCCN1C(=O)/C(=C/c2ccco2)SC1=S)Nc1cccc(C(=O)O)c1 the results were Six1-Eya2 inh -27.1, IL-1B inflam inh 10.5, TDP1 cell CPT 12.4%, CtBP-E1A blk -5.9 and DT40 TDP1 no CPT 5.8%.
For c1ccc(-c2cn(-c3ccccc3)c3[n+]2CCCS3)cc1 the results were Six1-Eya2 inh 1.0, IL-1B inflam inh -0.5, TDP1 cell CPT 3.26µM*, TDP1 inh 0.0%, CtBP-E1A blk -1.6 and DT40 TDP1 no CPT 3.66µM*.
CCN(c1ccccc1)S(=O)(=O)c1cc2c(cc1C)NC(=O)CO2 was read as Six1-Eya2 inh -1.8, IL-1B inflam inh 23.1, TDP1 cell CPT -0.9%, CtBP-E1A blk -8.4 and DT40 TDP1 no CPT -10.7%.
Cc1ccc(/C=C/C(=O)c2ccccc(=O)c2O)cc1C was read as Six1-Eya2 inh -16.2, IL-1B inflam inh -81.1*, TDP1 cell CPT 23.1µM*, TDP1 inh 10.5%, CtBP-E1A blk -1.3 and DT40 TDP1 no CPT 13µM*.
For O=C(COc1ccc(F)cc1)Nc1ccc2nc(SCC(=O)N3CCOCC3)sc2c1 the results were TDP1 cell CPT 10.3µM*, TDP1 inh 2.6% and DT40 TDP1 no CPT 11.6µM*.
